# PubChem BioAssay (NCATS)
# Inconclusive results are not listed. Unmarked numbers belong to inactive results. Activity calls are given as the source filed them. Calls come from the whole dose curve; as a rule, active = well fitted inhibition curve with a large enough effect; inconclusive = small, poorly fitted or top-dose-only effect; inactive = flat fitted curve, though single readings scatter.
# Test system: Zika virus NS2B-NS3 protease
# Assay: Primary screen GU AMC qHTS for Zika virus inhibitors (AID 1347154);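 note: 0% = no-inhibitor control and -100% = no-enzyme control; nearly all actives have a fitted effect of over 70% in size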
# Details: Zika NS2B-NS3 unlinked protease, AMC fluorogenic substrate; series mostly up to 54.1 µM; activity change, negative = inhibition: at the top concentration
# How it was run: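 Fluorogenic AMC-substrate cleavage by noncovalent NS2B-NS3 protease complex (25 nM, pH 8.0 Tris buffer with Tween 20) followed for 15 minutes at room temperature (~20% conversion). Percent inhibition from ex340/em450 signal change, fitted by 4-parameter Hill equation.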
SMILES,"activity change, negative = inhibition",Potency
CCC(C(=O)OCCOCCN(CC)CC)c1ccccc1 (centres undefined),-0.17%,–
COc1cc(C(=S)N2CCOCC2)ccc1O,-4.72%,–
CCN1CCN(C(=O)N[C@@H](C(=O)N[C@@H]2C(=O)N3C(C(=O)O)=C(CSc4nnnn4C)CS[C@H]23)c2ccc(O)cc2)C(=O)C1=O,6.59%,–
CN1CCN(C2=Nc3cc(F)ccc3Cc3ccccc32)CC1,–,inactive
O=C1OC2(c3ccccc31)c1cc(Br)c(O)c(Br)c1Oc1c2cc(Br)c(O)c1Br,-7.71%,–
Cc1cn([C@H]2C[C@H](F)[C@@H](CO)O2)c(=O)[nH]c1=O,-4.64%,–
CC1=C(C(=O)O)N2C(=O)[C@@H](NC(=O)[C@H](N)c3ccccc3)[C@H]2SC1,0.758%,–
CN1CCN(CCC(=O)N2c3ccccc3Sc3ccc(C(F)(F)F)cc32)CC1,-1.16%,–
COc1ccc(-c2cc(C(F)F)nn2-c2ccc(S(N)(=O)=O)cc2)cc1F,-4.56%,–
CCCN(CCC)S(=O)(=O)c1ccc(C(=O)O)cc1,11.9%,–
Nc1nc(-c2ccccc2)c(Br)c(=O)[nH]1,-3.04%,–
COc1cc(N)c(Cl)cc1C(=O)NC1CCN(Cc2ccccc2)CC1,-5.36%,–
CCCCCCCCNC(C)C(O)c1ccc(SC(C)C)cc1 (centres undefined),-11.8%,–
OC[C@H]1O[C@@H](Oc2ccc(O)cc2)[C@H](O)[C@@H](O)[C@@H]1O,-0.61%,–
CCN(CC)CCNC(=O)COc1ccc(OC)cc1,-1.56%,–
NS(=O)(=O)c1cc2c(cc1Cl)NC(CC1CCCC1)NS2(=O)=O (centres undefined),1.56%,–
CC(=O)O[C@]1(C(C)=O)CC[C@H]2[C@@H]3C=C(Cl)C4=CC(=O)CC[C@]4(C)[C@H]3CC[C@@]21C,-9.07%,–
C=CCN1CCc2nc(N)sc2CC1,–,inactive
COc1ccc(S(=O)(=O)N2c3ccc(Cl)cc3[C@@](O)(c3ccccc3Cl)[C@H]2C(=O)N2CCC[C@@H]2C(N)=O)cc1OC,-5.45%,–
CCNC(=O)NCc1cccc(Cl)c1,-1.04%,–

SMILES,"activity change, negative = inhibition",Potency
NC(=O)n1c(O)c(C(=O)c2cccs2)c2cc(Cl)ccc21,–,inactive
CCC(Cc1c(I)cc(I)c(N)c1I)C(=O)O (centres undefined),-8.93%,–
O=C1OC(CN2CCOCC2)CN1/N=C/c1ccc([N+](=O)[O-])o1 (centres undefined),-8.53%,–
Cl/C(=C\n1cncn1)c1ccc(Cl)cc1Cl,–,inactive
Cc1cccc(C)c1NC(=O)CN1CCCC1,-0.315%,–
CCCCCCCCCCCCCCCC(=O)O,-23.1%,–
Cc1cc2c(OCC(CNC(C)(C)C)OC(=O)c3ccccc3)cccc2[nH]1 (centres undefined),4.19%,–
C[N+]12CCC(CC1)C(OC(=O)C(O)(c1ccccc1)c1ccccc1)C2 (centres undefined),3.63%,–
Clc1cccc(C(c2ccc3nc[nH]c3c2)n2ccnc2)c1 (centres undefined),1.16%,–
C#C[C@]1(O)CC[C@H]2[C@@H]3[C@H](C)CC4=C(CCC(=O)C4)[C@H]3CC[C@@]21C,-8.26%,–
O=c1[nH]c(=O)n([C@H]2C[C@H](O)[C@@H](CO)O2)cc1F,0.413%,–
O=S(=O)(O)c1ccc(O)cc1,4.73%,–
CCCCCN=C(N)N/N=C/c1c[nH]c2ccc(OC)cc12,15.9%,–
CC(C)Cn1cnc2c1c(=O)n(C)c(=O)n2C,0.981%,–
O=C(O)c1ccc(S(=O)(=O)N(Cl)Cl)cc1,-3.63%,–
CC(C)CCCC(C)N (centres undefined),-4.32%,–
CNCCc1ccccn1,0.521%,–
NS(=O)(=O)c1ccc(Cl)c(S(N)(=O)=O)c1,-0.458%,–
CCN(CC)CCNC(=O)c1cc(Br)c(N)cc1OC,-1.36%,–
